Rows were chosen to be rich in hits. Some 0.46% of all compounds tested hit in one or more screens of this group.
PDI inh – inhibitors of human PDI, primary screen, biochemical, turbidity, single point, plate reader; PDI insulin aggregation turbidity, A650, 90 min; 0.052% of 350,000 active; AID 588391, 2011; inhibition, % at 10 µM;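 active = mean inhibition across replicates of 30% or more, whatever share of single replicates reach that level; inconclusive = mean inhibition below 30% while every single replicate reaches 30%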
Target sequence (P07237 whole entry, looked up): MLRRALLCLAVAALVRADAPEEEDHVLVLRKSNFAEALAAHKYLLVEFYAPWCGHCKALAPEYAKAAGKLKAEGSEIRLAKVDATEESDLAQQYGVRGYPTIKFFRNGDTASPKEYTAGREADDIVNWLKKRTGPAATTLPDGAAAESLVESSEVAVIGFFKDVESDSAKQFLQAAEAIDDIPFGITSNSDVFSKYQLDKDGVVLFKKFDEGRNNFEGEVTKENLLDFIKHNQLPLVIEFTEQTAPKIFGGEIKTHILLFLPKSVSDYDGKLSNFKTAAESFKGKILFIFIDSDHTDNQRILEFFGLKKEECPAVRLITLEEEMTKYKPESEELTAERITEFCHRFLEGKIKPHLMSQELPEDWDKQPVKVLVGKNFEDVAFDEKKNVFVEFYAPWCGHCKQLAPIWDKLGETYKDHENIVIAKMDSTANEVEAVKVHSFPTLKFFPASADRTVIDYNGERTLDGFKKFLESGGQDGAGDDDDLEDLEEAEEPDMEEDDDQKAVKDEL
CaV13 ICDI inh – Primary screen for inhibitors of IQ motif and Ca2+-dependent inactivation inhibitor domain binding in CACNA1D, Förster resonance energy transfer in living cells, … | HEK cells, CFP/YFP FRET ICDI-IQ, plate reader, 10 min; percent FRET-ratio fall versus neutral wells | inhibition, % at 12.3 µM | 0.098% of 340,000 active | AID 743397;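 active = mean replicate inhibition of at least 30% and at least 1% of replicates passing that level; inconclusive = only one of the two criteria is met; inactive = neither criterion is met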
PglD inh – C. jejuni PglD acetyltransferase inhibitors, primary screen, biochemical, DTNB colorimetric, single point | purified PglD enzyme, DTNB colorimetric CoA detection | 0.098% of 360,000 active | UDP-N-acetylbacillosamine N-acetyltransferase PglD (Campylobacter jejuni) | inhibition, % at 12.5 µM; in the data active = inhibition above about 16%, passing the limit was not always enough; inconclusive = no clear call, values can overlap the other calls
PGC1a acetyl inh – inhibitors of PGC1a acetylation signal, primary screen, cell-based, U2OS, AlphaScreen, inhibitor mode; AlphaScreen anti-acetyl-lysine; with virally co-expressed GCN5 acetyltransferase; inhibition, % at 15.6 µM; 0.17% of 350,000 active;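 active = every replicate shows inhibition of at least 40%; inconclusive = mean inhibition at least 40% but some replicate below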
ERAP1 inh – human ERAP1 aminopeptidase inhibitors, primary screen, biochemical, single point, plate reader | Endoplasmic reticulum aminopeptidase 1 (Homo sapiens), Q9NZ08 | 0.15% of 340,000 active | recombinant ERAP1, Leu-AMC fluorescence, 60 min | inhibition, % at 10.7 µM | AID 652197, 2013;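 active = mean replicate inhibition of at least 30%, or all replicates individually reaching that 30% level; inactive = mean below 30% and not every replicate reaching it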
ERp5 inh – inhibitors of ERp5-driven insulin aggregation, primary screen, biochemical, turbidity, absorbance 650 nm, single point. 90 min. inhibition, % at 9.99 µM. 0.05% of 350,000 active;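 active = mean replicate inhibition above about 25%, with every replicate also reaching it, limit read from the data, passing the limit was not always enough; inconclusive = only one of those two criteria met; inactive = neither criterion met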
PglD inh SP – PglD acetyltransferase inhibitors, confirmation, biochemical, DTNB absorbance, single point, cherry-picked samples; shares compounds with PglD inh; Purified C. jejuni PglD, DTNB absorbance 412 nm; 320 tested, under 10 active; inhibition, % at 20 µM;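 active = mean inhibition across replicates of at least 20% with every single replicate also at 20% or more; inconclusive = mean inhibition at least 20% but some replicate falls below 20%; inactive = mean inhibition under 20% and not all replicates reach it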;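 note: initial rate of CoA release by acetyl transfer from AcCoA to the UDP-4-amino sugar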
C2C12 COX5a inh – inhibitors of PGC-1a-driven COX5a expression, dose response, cell-based, C2C12 myotubes, RT-qPCR, cherry-picked samples. shares compounds with PGC1a acetyl inh. C2C12 myotubes PGC-1a adenovirus. maximal activity, %. 45 tested, under 10 active. AID 743461, 2014;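 active = fitted dose curve reaching 40% activity at or below the highest valid dose tested; inconclusive = flat fit between 30% and 70%, or an unusable fit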
AID743468 – change in PGC-1a target gene PDK4 expression, dose response, C2C12 myotubes, RT-qPCR, cherry-pick; shares compounds with PGC1a acetyl inh; PGC-1a adenovirus, PDK4 mRNA qPCR; PDK4 expression increase, % at 19.5 µM; 45 tested, under 10 active; AID 743468, 2014;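 active = fitted curve reaching a 40% PDK4 expression rise at or below the top valid tested dose; inconclusive = no clear call, values can overlap the other calls; inactive = the rest, including shifts the wrong way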
Numbers stand for hits; . = inactive; ? = inconclusive; / = no result shown.

SMILES | PDI inh | CaV13 ICDI inh | PglD inh | PGC1a acetyl inh | ERAP1 inh | ERp5 inh | PglD inh SP | others
C[C@H](CO)N1C[C@H](C)[C@@H](CN(C)Cc2cccnc2)Oc2cc(C#CC3CCCCC3)ccc2S1(=O)=O | / | / | . | ? | . | . | / | C2C12 COX5a inh=.;AID743468=.
Cc1cc(C)cc(OC(=O)CS(=O)c2ccc(C(F)(F)F)cc2[N+](=O)[O-])c1 (stereo not given) | . | . | . | . | / | / | / | C2C12 COX5a inh=.;AID743468=.
CN(C)C(=O)CN1C(=O)c2cccc3cccc1c23 | . | . | . | . | . | . | /
CCCN(CC)c1ncnc2[nH]ncc12 | . | . | . | ? | . | . | / | C2C12 COX5a inh=.;AID743468=61.6
O=C(OCC(=O)N1CCC(Cc2ccccc2)CC1)c1ccc(O)cc1 | . | . | 23.6 | . | . | . | .
C[C@@H]1CCCCO[C@H](CN(C)C(=O)C2CCCCC2)[C@H](C)CN([C@@H](C)CO)C(=O)c2cc(NC(=O)CCC(F)(F)F)ccc2O1 | / | / | . | . | . | . | /
CO[C@@H]1CN(C)C(=O)c2cc(NS(=O)(=O)c3cn(C)cn3)ccc2OC[C@@H](C)N(C)C[C@H]1C | / | / | . | . | / | / | /
Cc1ccc(S(=O)(=O)N[C@@H]2C=C[C@H](CC(=O)N3CCN(c4ccccc4)CC3)O[C@@H]2CO)cc1 | / | / | . | . | . | . | /
COc1ccccc1CNC(=O)C[C@@H]1CC[C@H]2[C@@H](COC[C@@H](O)CN2C(=O)Nc2ccc(Cl)cc2)O1 | / | / | . | . | . | . | /
O=C(COc1ccc(S(=O)(=O)N2CCCCC2)cc1)N1CCCCCC1 | . | . | 20.8 | . | / | / | .
Cn1nnnc1SCC(=O)NCc1cccc(C(=O)O)c1 | . | . | . | ? | / | / | / | C2C12 COX5a inh=.;AID743468=.
CO[C@H]1CN(C)C(=O)c2cc(NC(=O)Nc3c(C)noc3C)ccc2OC[C@@H](C)N(CCC(F)(F)F)C[C@@H]1C | / | / | . | . | . | . | /
Cc1cccc(NC(=O)CN(C)C(=O)C2CC2)c1C | . | . | 22.1 | . | . | . | .
COc1cccc(S(=O)(=O)N2CCC3(CC2)CN[C@@H](CO)c2[nH]c4cc(OC)ccc4c23)c1 | / | / | / | . | / | / | /
CNC(=O)CCCc1nc(-c2ccccc2Cl)no1 | . | . | 24.4 | . | . | . | .
COC(=O)c1nn(-c2ccccc2)ccc1=O | . | / | / | 44.3 | / | / | / | C2C12 COX5a inh=.;AID743468=.
CCOc1ccc2[nH]c3nc(SCC(=O)NCC4CCCO4)nnc3c2c1 (stereo not given) | . | . | 24.0 | . | . | . | .
Cc1cc(NC(=O)Nc2ccccc2F)ccc1Br | . | . | 40.2 | . | . | . | .
O=C(O)C[C@@H]1C=C[C@H](NC(=O)c2ccccc2F)[C@H](CO)O1 | / | / | / | . | / | / | /
CCN(Cc1cccc(OC)c1)CC1CCCN(CCc2cccc(OC)c2)C1 (stereo not given) | . | . | 22.2 | . | . | . | .
CC(C)c1nc2ccc(NC(=O)C3CCCCC3)cc2[nH]1 | . | . | 33.6 | . | / | / | .
O=C(c1cccc(F)c1)N1CCCCN2[C@@H](CO)[C@H](c3ccc(-c4ccc(F)cc4)cc3)[C@@H]2C1 | / | / | . | . | . | . | /
COc1ccccc1/C=C/C(=O)N1CCN(S(=O)(=O)c2cccs2)CC1 | . | . | 31.9 | . | . | . | .
C[C@@H]1CCCCO[C@@H](CN(C)C(=O)CCC(F)(F)F)[C@@H](C)CN([C@@H](C)CO)C(=O)c2cc(NC(=O)NC3CCCCC3)ccc2O1 | / | / | . | . | . | . | /

Bioassay records (PubChem BioAssay)
